This is a sample that favours compounds with a hit; in the whole collection about 14% have one here.
Pf growth 96h: Primary qHTS for delayed death inhibitors of the malarial parasite plastid, 96 hour incubation. P. falciparum luciferase reporter growth, 96 h. Potency, µM (doses to about 28.7 µM), for the others: top-dose activity change, negative = inhibition, hits mostly inhibitors. 320,000 compounds, 6.9% hits; further: potency means the concentration at half of the fitted maximal effect
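Infected RBCs, 2% Hct / 0.05% parasitemia final; luciferase-reporter P. falciparum; cpd 96 h, 37 C, 5% CO2; luciferase detection reagent; luminescence.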
FBPA Giardia inh: qHTS Assay for Inhibitors of Fructose-1,6-bisphosphate Aldolase from Giardia Lamblia | Potency, µM (top dose mostly 59.6 µM), without a hit: at the highest dose activity, negative = inhibition, most hits filed as inhibitors | AID 2451, 2010 | purified Giardia FBPA | 290,000 compounds, 0.71% hits; further: potency means the concentration at half of the fitted maximal effect; nearly all actives have a fitted effect of over 55% in size
Target sequence (A8B2U2 whole entry, looked up): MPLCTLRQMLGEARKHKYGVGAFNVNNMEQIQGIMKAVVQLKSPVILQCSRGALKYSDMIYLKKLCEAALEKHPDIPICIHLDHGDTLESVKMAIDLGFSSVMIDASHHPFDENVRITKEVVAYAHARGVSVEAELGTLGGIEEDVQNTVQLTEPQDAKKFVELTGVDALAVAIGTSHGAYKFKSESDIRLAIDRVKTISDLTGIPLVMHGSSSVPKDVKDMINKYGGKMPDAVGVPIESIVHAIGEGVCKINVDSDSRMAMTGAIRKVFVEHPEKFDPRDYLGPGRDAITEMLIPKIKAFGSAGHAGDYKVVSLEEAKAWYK
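40 nM FBPA preincubated 10 min at RT with compound (up to 57.5 uM final), then substrate plus GAPDH/TPI/NAD/arsenate coupling and diaphorase/resazurin added. Fluorescence read after 20 min at RT, 525/598 nm.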
HCMV antiviral: qHTS Assay for inhibitors of the human cytomegalovirus (HCMV) | HFF cells, HCMV-luciferase reporter, 72 h; active compounds read low | activity change, negative = inhibition, % at 57.5 µM | 410,000 compounds, 4.5% hits | AID 1259415, 2018; in the data active means activity change below about -60%; inconclusive means no clear call, values can overlap the other calls; inactive means above about -39%
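Two-dose cell screen: HFF monolayers treated with compounds and infected with luciferase-expressing HCMV at 1 PFU/cell, 72 h at 37C, then lysed for luciferase measurement.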
Pf growth 48h: Primary qHTS for delayed death inhibitors of the malarial parasite plastid, 48 hour incubation; P. falciparum luciferase growth in erythrocytes, 48 h; Potency, µM (highest dose often 28.7 µM), for the others: top-dose activity change, negative = inhibition, usual class: inhibitors; 310,000 compounds, 5.9% hits; further: potency means the concentration at half of the fitted maximal effect
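Luciferase-expressing parasites in RBCs, 2% Hct / 0.1% parasitemia final; RPMI 1640 + 0.5% Albumax; 37 C, 5% CO2, one generation; luminescence read-out, lower signal = inhibition.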
Sm TGR inh: qHTS Assay for the Inhibitors of Schistosoma Mansoni Peroxiredoxins; Schistosoma mansoni thioredoxin glutathione reductase (TGR), Q962Y6; purified TGR, DTNB reduction, TNB absorbance 405 nm; Potency, µM (highest dose often 114 µM), without a hit: at the highest dose activity change, negative = inhibition, most hits filed as inhibitors; 360,000 compounds, 3% hits; AID 485364, 2010; further: potency means the concentration at half of the fitted maximal effect; nearly all actives have a fitted effect of over 60% in size
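Kinetic colorimetric format: TGR-catalysed, NADPH-driven DTNB reduction monitored via TNB absorbance. Enzyme dispensed at 20 nM; compound exposure 15 min at room temperature before reaction start.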
* marks the source's active call; other numbers are inactive results; ? = inconclusive; . = no result shown. Unless noted, the call rests on the fitted dose curve; in most records, active means well fitted curve in the direction sought with a large enough effect; inconclusive means small, poorly fitted or top-dose-only effect, or another doubt; inactive means no such curve, though single readings can be large; an effect the other way counts as inactive or inconclusive. On the % scale 0 is the no-effect control and ±100 the full control effect.

SMILES | Pf growth 96h | FBPA Giardia inh | HCMV antiviral | Pf growth 48h | Sm TGR inh
Cc1cc2c(c(=O)o1)[C@@]1(C(=O)N(C)c3ccc([N+](=O)[O-])cc31)C1=C(CCCC1=O)O2 | . | . | -13 | . | .
S=C1SCN(Cc2cccnc2)CN1Cc1cccnc1 | ? | ? | -95* | 1.9µM* | -1%
CCCOc1ccc(-c2nc(C#N)c(N3CCN(CC)CC3)o2)cc1 | 10µM* | 0% | -29 | ? | ?
O=C1c2ccccc2-c2onc3ccc(NCCCn4ccnc4)c1c23 | 13µM* | -29% | . | . | 20µM*
Cc1cccn2c(=O)c3cc(C#N)c(=N)n(Cc4cccnc4)c3nc12 | . | . | 6 | . | .
CCCCn1c(N)c(N(CCOC)C(=O)c2cc(-c3ccco3)nc3ccccc23)c(=O)[nH]c1=O | -14% | . | . | -7% | 25µM*
CC1CC(C)CN(C(=O)c2ccc3c(c2)OCCO3)C1 (centres undefined) | 4.7µM* | . | 6 | 2.9µM* | 3%
CCN1C(=O)CSC1=Nc1ccc(OC)cc1 | 3% | 12% | 23 | 7% | 2%
C#CCOCCOCCOCCNc1nc(N2CCN(C(=O)[C@H](CCC(=O)O)n3cc(C(N)CO)nn3)CC2)nc(N2CCN(C(=O)[C@H](CCC(=O)O)n3cc(C(N)[C@H](C)CC)nn3)CC2)n1 (some centres undefined) | 44% | -15% | . | 6% | 28µM*
CCN(CC)C(=O)C1CCCN(c2ncnc3c2nc2n3CCCCC2)C1 (centres undefined) | . | . | 5 | . | -17%
C=C/C(=C\C)C[C@@H](CC(=O)N[C@@H](CCC(=O)O)CC(=O)O)NC(=O)[C@@H]1CNCC[C@H]1NC(=O)C[C@@H](NC(=O)C[C@H](Cc1ccccc1)NC(=O)[C@@H]1CCCC[C@H]1N)C(C)C | . | 12% | . | . | .
[O-]/C(=C(\C(=S)Nc1ccc(Cl)cc1)[n+]1ccccc1)c1ccc(OC(F)F)cc1 | -5% | -22% | ? | 10µM* | -21%
CSCCC(NC(=O)c1ccccc1Br)C(=O)NCC(c1ccco1)N1CCCCC1 (centres undefined) | 9.3µM* | . | -27 | ? | -23%
CC(/C=C/c1ccccc1)=N\NC(=O)c1ccncc1 | 9% | ? | 0 | -27% | 1%
CCc1nc2ccc(C(=O)NCc3ccccc3OC)cn2c1N(C)Cc1ccc(N(C)C)cc1 | . | . | -1 | . | .
C=C1SC(=Nc2ccccc2Cl)N(C(=O)c2sc3ccccc3c2Cl)C12CCCCC2 | ? | 3% | . | 5.9µM* | 8%
Cc1ccc(-c2ccc(C3C4C=CCC(C)C4C(=O)N3Cc3ccccc3)c(F)c2)cc1 (centres undefined) | . | -7% | . | . | .
CCN(CC)S(=O)(=O)c1cccc(NC(=O)c2ccccc2Br)c1 | ? | -5% | -13 | 10µM* | -2%
CSc1ncnc2c1cnn2-c1ccc(C)cc1C | 46% | 0% | 40 | 42% | 12%
COc1ccc(Nc2cccc3ccccc23)cc1 | ? | . | 15 | ? | ?
CC(=O)N1CCN(c2ccc(NCc3ccc(-c4ccc(Br)cc4)o3)cc2)CC1 | . | . | -80* | . | .
CC(C)Oc1ccc(C2CCC(=O)NC2=O)cc1 (centres undefined) | 12% | -4% | 17 | 17% | 1%
COC(=O)/C=C/C(=O)N1CCN(c2ccccc2C)CC1 | 7.4µM* | 0% | -15 | -17% | -12%
COc1ccccc1C(=O)NCCC(=O)NCC(c1ccco1)N1CCCC1 (centres undefined) | 12µM* | . | -30 | -27% | -15%
Clc1cccc(Cl)c1CNCCCSc1ncccn1 | -27% | ? | 18 | -11% | 7%
SMILES | Pf growth 96h | FBPA Giardia inh | HCMV antiviral | Pf growth 48h | Sm TGR inh
CN(C)c1ccc(C=O)c(Oc2ccccc2)c1 | . | . | -15 | . | .
CCCCc1cc(=O)oc2cc(C)cc(OC(C)C(=O)NCc3cccnc3)c12 (centres undefined) | 17µM* | . | -18 | ? | -2%
CCOCc1c(C(=O)NCC(c2ccco2)N2CCCC2)oc2ccccc12 (centres undefined) | . | . | 63 | . | .
Nc1ncc2[nH]c(N)nc2n1 | . | . | -11 | . | .
Cc1ccc(S(=O)(=O)NCCNC(=O)c2cc(OCC(F)(F)F)ccc2OCC(F)(F)F)cc1 | ? | 5% | 14 | ? | 18%
CN(CCc1ccccc1)C(=O)c1cccc(NC(=O)Cc2cccc(NC(=O)C3CCN(C(=O)C4CCCC4)CC3)c2)c1 | . | . | -9 | . | .
CCc1ccc(Nc2cc(C)nc3nc(C)nn23)cc1 | -10% | 3% | -8 | 1.3µM* | 2%
CCCCn1nnnc1C(c1cc2ccccc2o1)N1CCN(CC(=O)NC(C)C)CC1 (centres undefined) | . | . | -5 | . | .
COc1cccc(-c2csc(N3CCN(C(=S)Nc4ccccc4Cl)CC3)n2)c1 | ? | 0% | -9 | 13µM* | 10%
Cc1nc(C)c(C(=O)NNS(=O)(=O)c2ccc3ccccc3c2)s1 | 28% | 0% | -73* | 8% | 2%
CC(=O)N1c2ccc(S(=O)(=O)N3CCC(C(=O)NCc4ccccc4Cl)CC3)cc2CC1C (centres undefined) | 9.3µM* | 3% | -4 | ? | 0%
CNC(=O)NC(=O)C(OC(=O)Cc1cccc(C(F)(F)F)c1)c1ccccc1 (centres undefined) | 32% | -2% | -1 | 37% | 0%
O=C(/C=C/c1ccco1)NCC1CCCO1 (centres undefined) | 0% | -2% | 11 | 3% | 5µM*
COc1ccc(/C(O)=C2/C(=O)C(=O)N(CCCN3CCOCC3)C2c2ccc(C)cc2)cc1 (centres undefined) | -30% | 10% | 7 | 41% | -15%
Nc1nc(Sc2c([N+](=O)[O-])cc(C(F)(F)F)cc2[N+](=O)[O-])n[nH]1 | ? | -11% | 25 | ? | 7.9µM*
O=C(Nc1cccc(F)c1)NC1(C(=O)NCC2CCCO2)CCCCC1 (centres undefined) | 7% | -6% | 28 | 3% | 8%
CC(C)(C)C(=O)Nc1c(C(=O)N2CCN(c3ccc(F)cc3)CC2)oc2ccccc12 | . | . | -82* | . | 0%
CC1Cc2cc(/C(O)=C3/C(=O)C(=O)N(Cc4ccco4)C3c3cccs3)ccc2O1 (centres undefined) | -15% | 1% | -20 | 41% | 35µM*
O=C(c1nnsc1S(=O)c1ccc(Cl)cc1)N1CCOCC1 (centres undefined) | -6% | 2% | -98* | 17µM* | 2.5µM*
Cc1nn(C)c(C(=O)Nc2ccn(C34CC5CC(CC(C5)C3)C4)n2)c1[N+](=O)[O-] | ? | -10% | -62* | ? | -2%
Cc1ccc(NC(=O)CNC2CCCCC2)cc1Cl | 0.74µM* | 13% | 53 | ? | 7%
COCCNC(=O)c1cc2oc3ccccc3c2n1C | . | -4% | 42 | 144% | 3%

Assay outcomes from PubChem.
